From PubChem BioAssay (EPA / NIEHS)
Inconclusive results are not listed. Active and inactive are the calls of the source. The calls were made as follows, unless noted: active = hit-call score of the fitted dose curve at least 0.9, where 1 is the maximum; inactive = score below 0.9.

How the values were obtained:
[1] = target: Paired box protein Pax-6 (Homo sapiens) (UniProt P26367); experiment: ATG_Pax6_CIS: Attagene CIS-FACTORIAL HepG2 Assay for human Paired Box 6 (PAX6) (AID 2282956); settings: HepG2 CIS-FACTORIAL PAX6 reporter transcription, RNA readout; actives raise or lower the signal
In short: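 Values derive from bidirectional curve fitting of reporter mRNA signal relative to DMSO. HepG2 cells bearing transfected cis-regulated MRTUs were exposed for 24 h; transcripts were read by RT-PCR and capillary electrophoresis.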

[2] = ATG_PXRE_CIS: Attagene CIS-FACTORIAL HepG2 Assay for human Pregnane X Receptor Element (PXRE) (AID 2282957); settings: HepG2 Attagene CIS-FACTORIAL PXRE reporter, mRNA; actives raise or lower the signal
In short: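 Bidirectional activity, baselined to DMSO, derived from reporter mRNA fluorescence (RT-PCR plus capillary electrophoresis) in HepG2 cells bearing cis-promoter reporter units, 24 h exposure.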

[3] = ATG_PPRE_CIS: Attagene CIS-FACTORIAL HepG2 Assay for human Peroxisome Proliferator-activated Response Element (PPRE) (AID 2282958); settings: HepG2 PPRE cis-element reporter, Attagene transcription factor profiling; actives raise or lower the signal
In short: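 HepG2 cells are transiently transfected with multiplexed cis-promoter reporter units to report endogenous PPAR activity. After 24 h dosing, reporter mRNA is read by RT-PCR and capillary electrophoresis. Fitting is bidirectional against DMSO.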

[4] = ATG_RORE_CIS: Attagene CIS-FACTORIAL HepG2 Assay for human RAR-related Orphan Receptor Element (RORE) (AID 2282959); settings: HepG2 Attagene cis-factorial RORE reporter, mRNA; actives raise or lower the signal
In short: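 HepG2 cells carrying transiently transfected cis-regulated reporter units; RORE-driven reporter mRNA quantified 24 h post-dosing by RT-PCR, 6-FAM primer extension, HpaI digestion and capillary electrophoresis. Bidirectional fit versus DMSO.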

[5] = ATG_Sox_CIS: Attagene CIS-FACTORIAL HepG2 Assay for human SRY-box transcription factor (SOX) (AID 2282960); settings: HepG2 Attagene cis-factorial SOX reporter, mRNA; actives raise or lower the signal
In short: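 HepG2 cells transiently transfected with multiple cis-regulated reporter units, then dosed for 24 h. Reporter mRNA quantified by RT-PCR, fluorescent labelling, HpaI digestion and capillary electrophoresis; bidirectional fit versus DMSO.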

[6] = ATG_SREBP_CIS: Attagene CIS-FACTORIAL HepG2 Assay for human Sterol Regulatory Element Binding (SREBP) (AID 2282962); settings: HepG2 Attagene cis-factorial SREBP reporter, mRNA; actives raise or lower the signal
In short: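 Values derive from bidirectional curve fitting with DMSO as baseline. The underlying measurement is reporter mRNA from cis-element-regulated units in transiently transfected HepG2, quantified by RT-PCR and capillary electrophoresis after 24 h exposure.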

[7] = target: Signal transducer and activator of transcription 3 (Homo sapiens) (UniProt P40763); experiment: ATG_STAT3_CIS: Attagene CIS-FACTORIAL HepG2 Assay for human Signal Transducer and Activator of Transcription 3 (STAT3) (AID 2282963); settings: HepG2, Attagene cis-factorial STAT3 reporter transcription; actives raise or lower the signal
In short: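 Cis-factorial format: endogenous transcription factors in HepG2 drive transfected reporter units. After 24 h treatment, reporter RNA was reverse-transcribed, amplified, FAM-labelled and HpaI-digested before CE analysis; activity scored in both directions against DMSO.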

[8] = ATG_TA_CIS: Attagene CIS-FACTORIAL HepG2 Assay for human TA Basal Promoter (AID 2282964); settings: HepG2 Attagene CIS-factorial TA basal promoter reporter; actives raise or lower the signal
In short: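 Fluorescence from labelled RT-PCR reporter fragments, separated by capillary electrophoresis, gives the signal. Cells: HepG2 transiently carrying multiple reporter units, 24 h chemical dosing. Gain or loss relative to DMSO.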

[9] = ATG_TCF_b_cat_CIS: Attagene CIS-FACTORIAL HepG2 Assay for human T-Cell-Factor with beta-catenin (TCF/b-cat) (AID 2282965); settings: HepG2 TCF/beta-catenin cis-reporter transcription, actives raise or lower the signal
In short: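 Endogenous transcription factor activity is captured through cis-promoter reporter constructs transiently introduced into human HepG2 liver cells. Induced reporter mRNA is measured after 24 h and fitted bidirectionally relative to DMSO.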

[10] = ATG_TAL_CIS: Attagene CIS-FACTORIAL HepG2 Assay for human TAL Basal Promoter (AID 2282966); settings: HepG2 Attagene cis-factorial TAL promoter reporter; actives raise or lower the signal;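 also: background control endpoint measuring basal TAL promoter reporter mRNA not a specific factor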
In short: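 Human hepatoma HepG2 cells, transfected with promoter-regulated reporter units, were treated 24 h. Reporter transcript levels, measured through RT-PCR and capillary electrophoresis, were fitted for gain or loss relative to DMSO.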

[11] = ATG_TGFb_CIS: Attagene CIS-FACTORIAL HepG2 Assay for human Transforming Growth Factor (TGF) (AID 2282967); settings: HepG2 Attagene CIS TGFb reporter, mRNA transcription; actives raise or lower the signal
In short: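 Bidirectional fitting relative to DMSO gave the endpoint. Underlying data: reporter mRNA from HepG2 cells carrying transiently transfected cis-regulated reporter constructs, harvested 24 h after dosing and analyzed by RT-PCR and capillary electrophoresis.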

[12] = target: Nuclear receptor subfamily 1 group I member 3 (Homo sapiens) (UniProt Q14994); experiment: ATG_CAR_TRANS: Attagene TRANS-FACTORIAL HepG2 Assay for human Constitutive Androstane Receptor (CAR) (AID 2282969; active = hit-call score of the fitted dose curve at least 0.9, where 1 is the maximum;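 also: activators raise reporter mRNA above DMSO so AC50 marks induction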); settings: HepG2 Attagene TRANS-FACTORIAL CAR reporter
In short: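 Signal is reporter mRNA induction relative to DMSO, measured 24 h after dosing by RT-PCR with fluorescent primer extension and capillary electrophoresis. Human HepG2 liver cells carried transiently transfected chimeric NR-Gal4/GAL4-UAS reporter constructs.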

[13] = target: X-box-binding protein 1 (Homo sapiens) (UniProt P17861); experiment: ATG_Xbp1_CIS: Attagene CIS-FACTORIAL HepG2 Assay for human X-box Binding Protein 1 (XBP1) (AID 2282972); settings: HepG2 XBP1 cis-element reporter, Attagene multiplex; actives raise or lower the signal
In short: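 Human hepatoma HepG2, cis-element reporter system, 24 h treatment; mRNA quantified by RT-PCR/CE fluorescence; fit relative to DMSO.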

[14] = ATG_M_19_TRANS: Attagene TRANS-FACTORIAL HepG2 Assay for M19 Transcription Factor (Internal Marker) (AID 2282974; active = hit-call score of the fitted dose curve at least 0.9, where 1 is the maximum); settings: HepG2 Attagene TRANS-FACTORIAL M19 internal marker reporter
In short: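 HepG2 transiently transfected with GAL4-UAS multiplex reporter constructs, exposed 24 h; reporter RNA quantified by RT-PCR, 6-FAM labeling, HpaI digestion and capillary electrophoresis; internal background marker fitted upward versus DMSO.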

[15] = target: Estrogen-related receptor gamma (Homo sapiens) (UniProt P62508); experiment: ATG_ERRg_TRANS: Attagene TRANS-FACTORIAL HepG2 Assay for human Estrogen-Related Receptor gamma (ERRg) (AID 2282977; active = hit-call score of the fitted dose curve at least 0.9, where 1 is the maximum;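 also: hits increase reporter signal over DMSO so potencies reflect activators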); settings: HepG2 Attagene TRANS reporter, ERRg transactivation
In short: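 Exogenous NR-Gal4 chimera activity was assessed in HepG2 cells bearing transfected GAL4-UAS reporters. After 24 h dosing, total RNA underwent RT-PCR, fluorescent primer extension and HpaI digestion before capillary electrophoresis, with gain of signal scored against DMSO.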

[16] = target: Transcription factor Sp1 (Homo sapiens) (UniProt P08047); experiment: ATG_Sp1_CIS: Attagene CIS-FACTORIAL HepG2 Assay for human Specificity Protein 1 (Sp1) (AID 2282961); settings: HepG2 Sp1 cis-reporter transcription, actives raise or lower the signal
In short: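 HepG2 cells transiently transfected with multiplexed cis-regulated reporter constructs, chemical exposure 24 h. Reporter mRNA quantified by RT-PCR with capillary electrophoresis; bidirectional fit relative to DMSO.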

[17] = ATG_VDRE_CIS: Attagene CIS-FACTORIAL HepG2 Assay for human Vitamin D Receptor Element (VDRE) (AID 2282968); settings: HepG2 VDRE cis-reporter transcription, actives raise or lower the signal
In short: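 Measures endogenous factor activity through cis-element-driven reporter transcripts in transiently transfected HepG2. Cells are treated 24 h; reporter mRNA is quantified by RT-PCR and capillary electrophoresis; fitting is bidirectional.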

[18] = ATG_GAL4_TRANS: Attagene TRANS-FACTORIAL HepG2 Assay for GAL4 (Internal Marker) (AID 2282976; active = hit-call score of the fitted dose curve at least 0.9, where 1 is the maximum); settings: HepG2 Attagene TRANS GAL4 internal marker reporter
In short: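 Liver HepG2 line bearing multiplexed GAL4-UAS reporter constructs; 24 h chemical treatment. Transcripts were quantified as fluorescent fragments on capillary electrophoresis after RT-PCR and HpaI cut, with activity fitted upward from DMSO.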

Measured: AC50

Chain of Paired box protein Pax-6 (Homo sapiens) (P26367 whole entry, looked up): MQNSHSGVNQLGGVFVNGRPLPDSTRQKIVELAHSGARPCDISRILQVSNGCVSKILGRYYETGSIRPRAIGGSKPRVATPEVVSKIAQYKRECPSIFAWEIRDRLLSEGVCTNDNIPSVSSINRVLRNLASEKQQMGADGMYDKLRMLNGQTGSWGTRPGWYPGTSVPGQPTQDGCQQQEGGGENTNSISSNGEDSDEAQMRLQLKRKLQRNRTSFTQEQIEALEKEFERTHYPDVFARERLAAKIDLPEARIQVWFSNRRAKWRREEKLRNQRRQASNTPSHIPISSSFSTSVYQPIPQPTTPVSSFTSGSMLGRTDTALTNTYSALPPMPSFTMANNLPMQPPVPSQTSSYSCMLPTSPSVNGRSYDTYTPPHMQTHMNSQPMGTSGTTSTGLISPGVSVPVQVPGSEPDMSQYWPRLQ
Chain of Transcription factor Sp1 (Homo sapiens) (P08047 whole entry, looked up): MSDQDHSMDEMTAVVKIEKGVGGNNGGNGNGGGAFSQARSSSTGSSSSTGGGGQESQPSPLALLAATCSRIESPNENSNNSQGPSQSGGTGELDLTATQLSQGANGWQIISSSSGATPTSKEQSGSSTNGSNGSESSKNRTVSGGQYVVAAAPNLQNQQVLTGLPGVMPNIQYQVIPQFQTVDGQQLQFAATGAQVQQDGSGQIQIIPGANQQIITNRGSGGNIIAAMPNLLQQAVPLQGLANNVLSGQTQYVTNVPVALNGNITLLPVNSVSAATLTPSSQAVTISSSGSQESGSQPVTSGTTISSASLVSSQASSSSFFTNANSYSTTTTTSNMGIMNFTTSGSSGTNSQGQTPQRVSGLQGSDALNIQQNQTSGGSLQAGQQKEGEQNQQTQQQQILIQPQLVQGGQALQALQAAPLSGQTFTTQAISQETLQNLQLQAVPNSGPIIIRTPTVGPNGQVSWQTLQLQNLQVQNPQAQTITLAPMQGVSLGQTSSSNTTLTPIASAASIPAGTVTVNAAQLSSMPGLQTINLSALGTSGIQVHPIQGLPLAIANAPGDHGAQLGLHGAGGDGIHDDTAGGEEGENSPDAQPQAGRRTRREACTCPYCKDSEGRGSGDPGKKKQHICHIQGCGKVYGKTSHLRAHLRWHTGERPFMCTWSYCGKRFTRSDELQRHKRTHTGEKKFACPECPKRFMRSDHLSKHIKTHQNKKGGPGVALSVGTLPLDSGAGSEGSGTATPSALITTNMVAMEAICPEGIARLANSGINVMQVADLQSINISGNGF
Chain of X-box-binding protein 1 (Homo sapiens) (P17861 whole entry, looked up): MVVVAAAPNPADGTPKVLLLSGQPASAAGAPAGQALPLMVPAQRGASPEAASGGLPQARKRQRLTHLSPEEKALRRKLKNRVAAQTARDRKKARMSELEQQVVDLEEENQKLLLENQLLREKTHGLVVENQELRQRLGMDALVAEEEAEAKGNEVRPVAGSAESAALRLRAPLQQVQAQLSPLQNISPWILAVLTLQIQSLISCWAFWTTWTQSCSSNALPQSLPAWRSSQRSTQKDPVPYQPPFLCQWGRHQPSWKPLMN
Chain of Signal transducer and activator of transcription 3 (Homo sapiens) (P40763 whole entry, looked up): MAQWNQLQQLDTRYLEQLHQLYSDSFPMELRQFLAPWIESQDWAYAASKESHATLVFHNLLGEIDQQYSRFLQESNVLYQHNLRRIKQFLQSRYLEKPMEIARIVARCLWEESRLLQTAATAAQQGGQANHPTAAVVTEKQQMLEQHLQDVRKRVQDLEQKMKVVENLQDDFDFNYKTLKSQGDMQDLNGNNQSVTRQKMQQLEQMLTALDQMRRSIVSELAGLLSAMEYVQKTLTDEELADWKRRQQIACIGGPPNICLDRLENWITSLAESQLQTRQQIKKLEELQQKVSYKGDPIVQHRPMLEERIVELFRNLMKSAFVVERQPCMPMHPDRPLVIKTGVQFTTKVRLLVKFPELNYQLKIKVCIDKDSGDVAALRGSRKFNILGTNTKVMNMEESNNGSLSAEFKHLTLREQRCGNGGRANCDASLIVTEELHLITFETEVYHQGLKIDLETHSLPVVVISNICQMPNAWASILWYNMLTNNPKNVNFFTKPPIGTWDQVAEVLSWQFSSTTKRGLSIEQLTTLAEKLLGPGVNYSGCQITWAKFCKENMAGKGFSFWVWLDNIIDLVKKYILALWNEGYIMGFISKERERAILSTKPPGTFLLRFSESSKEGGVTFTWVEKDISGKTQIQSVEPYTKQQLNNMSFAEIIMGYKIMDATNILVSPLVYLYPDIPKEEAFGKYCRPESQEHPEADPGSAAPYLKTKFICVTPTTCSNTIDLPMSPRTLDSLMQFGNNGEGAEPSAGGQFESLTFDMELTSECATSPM
Chain of Nuclear receptor subfamily 1 group I member 3 (Homo sapiens) (Q14994 whole entry, looked up, the tested form may be a part): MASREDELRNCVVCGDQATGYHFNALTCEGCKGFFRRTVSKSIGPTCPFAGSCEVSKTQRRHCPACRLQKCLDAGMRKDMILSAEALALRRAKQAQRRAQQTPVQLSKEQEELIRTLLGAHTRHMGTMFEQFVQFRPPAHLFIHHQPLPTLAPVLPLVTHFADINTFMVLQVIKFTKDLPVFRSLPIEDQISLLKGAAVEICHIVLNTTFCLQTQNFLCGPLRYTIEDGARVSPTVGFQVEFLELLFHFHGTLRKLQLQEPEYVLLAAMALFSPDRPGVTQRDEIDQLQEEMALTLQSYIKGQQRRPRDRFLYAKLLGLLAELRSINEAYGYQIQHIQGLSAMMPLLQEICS
Chain of Estrogen-related receptor gamma (Homo sapiens) (P62508 whole entry, looked up, the tested form may be a part): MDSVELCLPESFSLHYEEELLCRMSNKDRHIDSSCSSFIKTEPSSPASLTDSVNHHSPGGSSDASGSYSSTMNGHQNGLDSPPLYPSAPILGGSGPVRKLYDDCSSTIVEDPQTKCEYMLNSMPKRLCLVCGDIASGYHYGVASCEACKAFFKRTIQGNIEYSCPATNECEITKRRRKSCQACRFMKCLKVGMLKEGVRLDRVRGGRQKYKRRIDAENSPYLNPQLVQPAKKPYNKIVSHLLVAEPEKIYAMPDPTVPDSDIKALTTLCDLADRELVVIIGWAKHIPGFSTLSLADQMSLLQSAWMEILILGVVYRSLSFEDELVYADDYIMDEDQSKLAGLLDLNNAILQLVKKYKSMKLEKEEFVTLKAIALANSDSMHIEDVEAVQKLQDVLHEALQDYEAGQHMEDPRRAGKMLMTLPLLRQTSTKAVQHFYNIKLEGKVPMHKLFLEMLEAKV

C/C=C(\C)C(=O)OCCc1ccccc1
active: [2] 27.7 µM
not listed: [16] | [17] | [18]
inactive: all other assays above

COc1cc([C@@H]2c3cc4c(cc3[C@@H](O[C@@H]3O[C@@H]5CO[C@@H](C)O[C@H]5[C@H](O)[C@H]3O)[C@H]3COC(=O)[C@H]23)OCO4)cc(OC)c1O
active: [2] 35.2 µM
not listed: [8] | [12] | [13] | [18]
inactive: all other assays above

CN(C)CCOC(C)(c1ccccc1)c1ccccn1 (stereo not given)
active: [2] 100 µM
not listed: [11] | [16]
inactive: all other assays above

Nc1ccc(Cl)c([N+](=O)[O-])c1
active: [2] 37.6 µM
not listed: [8] | [11] | [12] | [13] | [15]
inactive: all other assays above

O=Cc1ccccc1S(=O)(=O)O
not listed: [9] | [12] | [13] | [14] | [15] | [16] | [18]
inactive: all other assays above

COC(C)(C)CC(C)=O
active: [2] 34.4 µM
not listed: [5] | [15]
inactive: all other assays above
